The entries come from a sample that favours hits as a whole.
STK33 inh: human STK33 kinase inhibition. ADP-Glo luminescence, MBP substrate. inhibition, % at 12.5 µM. 27,000 compounds, 0.44% hits; in the data active = inhibition above about 20%; inconclusive = no clear call, values can overlap the other calls
Target sequence (Q9BYT3 whole entry, looked up): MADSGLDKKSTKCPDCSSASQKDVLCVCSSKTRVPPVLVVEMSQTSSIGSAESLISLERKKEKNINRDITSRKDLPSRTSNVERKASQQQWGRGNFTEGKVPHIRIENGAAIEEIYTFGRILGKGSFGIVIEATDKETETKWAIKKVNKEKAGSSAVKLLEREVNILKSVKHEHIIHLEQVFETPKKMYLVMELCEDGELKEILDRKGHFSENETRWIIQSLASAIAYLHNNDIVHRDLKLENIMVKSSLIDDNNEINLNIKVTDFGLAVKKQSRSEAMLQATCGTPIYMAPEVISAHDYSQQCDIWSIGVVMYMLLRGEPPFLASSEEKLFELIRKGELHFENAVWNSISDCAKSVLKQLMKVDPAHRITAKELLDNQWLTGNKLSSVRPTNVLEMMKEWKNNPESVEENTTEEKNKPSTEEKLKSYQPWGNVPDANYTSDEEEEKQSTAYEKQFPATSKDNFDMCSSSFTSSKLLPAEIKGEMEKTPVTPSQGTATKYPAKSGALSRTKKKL
PD-1 reversal: reversal of PD-1 mediated T-cell inhibition; activation, % (test concentration not listed); 29,000 tested, under 10 active; primary human CD4 T cells, PD-L1 beads, CellTiter-Glo 96 h; call rule not given here
NOMO-1 viab: STK33 inhibitor candidate reducing NOMO-1 cell viability | AID 2330 | NOMO-1 AML viability, CellTiter-Glo luminescence, 72 h | 37,000 compounds, 7.5% hits | inhibition, % (no concentration beside the values); in the data active = inhibition above about 80%; inconclusive = no clear call, values can overlap the other calls
Each line names hits and unclear results; the compound was inactive in the other large screens.

O=C(CSc1ncnc2sc3c(c12)CCCCC3)NCC1CCCO1 (centres undefined)	none
C[C@H](CO)N1C[C@H](C)[C@@H](CN(C)Cc2ccc(C(=O)Nc3ccccc3N)cc2)Oc2c(NS(=O)(=O)c3ccccc3)cccc2C1=O	none (no result: STK33 inh)
CC(=O)N1C(=S)NC(=O)C1c1ccccc1 (centres undefined)	none
Cc1ccc(S(=O)(=O)N(C)C[C@H]2Oc3c(NC(=O)c4ccc(-c5nccs5)cc4)cccc3C(=O)N([C@@H](C)CO)C[C@H]2C)cc1	none (no result: STK33 inh)
C[C@H]1CN([C@@H](C)CO)C(=O)c2cc(NC(=O)Nc3ccc(C(F)(F)F)cc3)ccc2O[C@@H]1CN(C)S(=O)(=O)c1ccccc1	none
CS(=O)(=O)N(CC(=O)Nc1ccccc1C(F)(F)F)c1ccc2c(c1)OCCO2	none (no result: PD-1 reversal)
COc1cc2c(cc1OC)[C@@H]1C(=O)c3ccc4c(c3O[C@@H]1CO2)CCC(C)(C)O4	none (no result: PD-1 reversal)
C[C@H](CO)N1C[C@H](C)[C@H](CN(C)Cc2ccc(C(=O)Nc3ccccc3N)cc2)Oc2c(cccc2N(C)C)C1=O	NOMO-1 viab 124 (no result: STK33 inh)
COc1ccccc1CCNC(=O)c1cc(-c2ccccn2)nc2c(C)c(Cl)ccc12	NOMO-1 viab 101 (no result: PD-1 reversal)
Cc1c(Cl)cccc1NC(=O)CN(c1ccc(I)cc1)S(C)(=O)=O	none
C=C(C)[C@@H]1Cc2c(ccc3c2O[C@H]2COc4cc(OC)c(OC)cc4[C@@]2(O)C3=O)O1	NOMO-1 viab 116.8
COc1ccc(OC)c(NC(=O)COc2ccc(F)cc2)c1	none (no result: PD-1 reversal)
Clc1ccc(-c2nc(Sc3nc(-c4cccs4)ns3)n[nH]2)cc1	none
COc1ccc(S(=O)(=O)Nc2ccc3c(c2)CC(=O)N([C@@H](C)CO)C[C@H](C)[C@H](CN(C)Cc2ccc(C(F)(F)F)cc2)O3)cc1	NOMO-1 viab 108.3
CC(NS(=O)(=O)c1ccc(C(C)(C)C)cc1)c1ccccc1 (centres undefined)	none (no result: STK33 inh)
C[C@@H]1CN([C@H](C)CO)C(=O)Cc2cc(NC(=O)Cc3cn(C)c4ccccc34)ccc2O[C@H]1CN(C)Cc1ccc(Cl)c(Cl)c1	NOMO-1 viab 115
CCOC(=O)/C(=C\Nc1ccc(F)c(Cl)c1)S(=O)(=O)c1ccc(Cl)cc1	none (no result: STK33 inh)
C[C@@H]1CCCCO[C@@H](CN(C)Cc2ccc(C(F)(F)F)cc2)[C@@H](C)CN([C@H](C)CO)C(=O)c2cc(NS(=O)(=O)c3ccc(Cl)cc3)ccc2O1	NOMO-1 viab 111
C=C1C(=O)O[C@H]2C1[C@H](OC(=O)/C(C)=C/CO)C/C(C)=C\CC[C@@]1(C)OC21 (some centres undefined)	NOMO-1 viab 122
C[C@@H]1CN([C@H](C)CO)C(=O)Cc2cc(NC(=O)Nc3cccc4ccccc34)ccc2O[C@@H]1CN(C)Cc1ccccc1	NOMO-1 viab 88
COC(=O)/C=C/S(=O)(=O)c1ccc(NC(C)=O)cc1	NOMO-1 viab 125.5 (no result: STK33 inh)
C[C@@H]1CN([C@@H](C)CO)C(=O)c2cccc(NC(=O)Nc3ccc(C(F)(F)F)cc3)c2O[C@H]1CN(C)C(=O)Nc1ccc(C(F)(F)F)cc1	NOMO-1 viab 105 (no result: STK33 inh, PD-1 reversal)
C[C@@H]1CCCCO[C@@H](CN(C)Cc2ccc(C(=O)Nc3ccccc3N)cc2)[C@@H](C)CN([C@H](C)CO)C(=O)c2cc(NS(=O)(=O)c3cccs3)ccc2O1	NOMO-1 viab 138.5 (no result: STK33 inh)
O=C(O)C1CC1C(=O)Nc1ccc(Oc2ccc(Cl)cc2C2CCCCC2)nc1 (centres undefined)	none
COc1ccccc1OCc1nc(-c2ccccc2)cs1	none
Cc1ccc(N2C(=O)C(N3C(=O)c4ccccc4C3=O)C2c2ccc(N(C)C)cc2)cc1Cl (centres undefined)	none (no result: STK33 inh)
COc1ccccc1NC(=O)c1ccccc1NC(=O)COc1ccccc1C	none
Cc1cccc(-n2c3c(c(=O)[nH]c2=S)C(NC(=O)CN2CCCC2=O)(C(F)(F)F)C(=O)N3)c1 (centres undefined)	none
C[C@H]1CN([C@@H](C)CO)C(=O)c2cc(NC(=O)Nc3ccc(C(F)(F)F)cc3)ccc2O[C@@H]1CN(C)Cc1ccc(-c2ccccc2)cc1	NOMO-1 viab 107.5
COc1ccc(CN(C)C[C@H]2OCCCC[C@@H](C)Oc3ccc(NS(=O)(=O)c4ccc(C)cc4)cc3C(=O)N([C@H](C)CO)C[C@@H]2C)cc1	none (no result: PD-1 reversal)
O=C(CC1(O)C(=O)Nc2ccccc21)c1ccc(OCC(=O)N2CCOCC2)cc1 (centres undefined)	none (no result: PD-1 reversal)
O=C(c1ccc(Br)cc1)N1Cc2ccccc2NC1=S	NOMO-1 viab 125.0 (no result: STK33 inh)
C[C@H]1CN([C@@H](C)CO)C(=O)c2cccc(NC(=O)Nc3ccc(C(F)(F)F)cc3)c2O[C@H]1CN(C)C(=O)Nc1ccc2c(c1)OCO2	NOMO-1 viab 92 (no result: STK33 inh, PD-1 reversal)
C[C@@H]1CCCCO[C@H](CN(C)Cc2ccccc2)[C@@H](C)CN([C@H](C)CO)C(=O)c2cc(NS(=O)(=O)c3cccs3)ccc2O1	none
COc1ccc(S(=O)(=O)Nc2ccc3c(c2)CC(=O)N([C@H](C)CO)C[C@@H](C)[C@@H](CN(C)Cc2ccc(C(F)(F)F)cc2)O3)cc1	NOMO-1 viab 119.3
C/C=C1\[C@H](O[C@@H]2O[C@H](CO)[C@@H](O)[C@H](O)[C@H]2O)OC=C(C(=O)OC)[C@H]1CC(=O)OC[C@H]1O[C@@H](OCCc2ccc(O)cc2)[C@H](O)[C@@H](O)[C@@H]1OC(=O)C[C@@H]1C(C(=O)OC)=CO[C@@H](O[C@@H]2O[C@H](CO)[C@@H](O)[C@H](O)[C@H]2O)/C1=C\C	none
O=C(CSc1nnc(-c2ccccc2Cl)n1-c1ccccc1)Nc1ccccc1Cl	none
C[C@H](CO)N1C[C@H](C)[C@H](CN(C)Cc2ccc(C(=O)O)cc2)Oc2c(NS(=O)(=O)c3cccs3)cccc2C1=O	none (no result: STK33 inh)
C[C@@H]1CN([C@H](C)CO)C(=O)c2cccc(NC(=O)Nc3ccccc3)c2O[C@H]1CN(C)Cc1ccc(C(F)(F)F)cc1	NOMO-1 viab 91 (no result: STK33 inh, PD-1 reversal)
O=C(CSc1nnc(-c2ccncc2)n1-c1ccccc1)NC1CCCCC1	none
Cc1ccc(NC(=O)COc2ccc3c(=O)c(-c4ccccc4Cl)coc3c2)cc1	none
Cc1ccc(S(=O)(=O)Nc2cccc3c2O[C@@H](CN(C)Cc2ccc(C(=O)Nc4ccccc4N)cc2)[C@H](C)CN([C@H](C)CO)C3=O)cc1	none (no result: STK33 inh)
C=C1C(=O)O[C@H]2C1[C@H](OC(=O)/C(C)=C/CO)C/C(C)=C\CC[C@@]1(CO)OC21 (some centres undefined)	NOMO-1 viab 93
CCc1cccc(CC)c1NC(=O)COc1ccccc1C(=O)N1CCOCC1	none (no result: STK33 inh)
COc1ccc(OCc2ncc(-c3ccc4c(c3)OCCCO4)s2)cc1	none (no result: STK33 inh)
C[C@@H]1CN([C@@H](C)CO)C(=O)c2cccc(NS(=O)(=O)c3ccccc3)c2O[C@@H]1CN(C)Cc1ccc(C(=O)Nc2ccccc2N)cc1	NOMO-1 viab 129 (no result: STK33 inh)
CC(=O)Oc1ccc(O)cc1	none
O=C(Nc1cccc(NC(=O)c2ncn[nH]2)c1)c1cccc(Cl)c1	STK33 inh 32
COc1cc(OC)cc(-c2nnc(SCC(=O)c3cccc([N+](=O)[O-])c3)o2)c1	none (no result: PD-1 reversal)
Cc1cccc(N2C(=O)CC(SCc3nc4ccccc4[nH]3)C2=O)c1 (centres undefined)	none

Bioassay records: PubChem, Broad Institute
